Measured values taken from PubChem BioAssay (NCI).
Compounds without any hit were thinned out: in the full panel of roughly 83,000, 20% have a hit.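 In brief: 96-well plates, 48 h treatment, single concentration, percent growth endpoint.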 Values without a mark were called inactive. Activity calls are given as the source filed them. How the source made its calls: active means growth percent below 10; inactive means the rest.

Assays:
Assay in all cases: NCI-60 one-dose screen, 48 h (100 = growth as untreated, 0 = no growth, -100 = all killed)
Settings in all cases: 10 µM unless noted
NCI-H23 lung = test system: NCI-H23 lung
NCI-H226 lung = test system: NCI-H226 lung
NCI-H322M lung = test system: NCI-H322M lung
HOP-62 NSCLC = test system: HOP-62 NSCLC
NCI-H460 lung = test system: NCI-H460 lung
NCI-H522 lung = test system: NCI-H522 lung
A549/ATCC NSCLC = test system: A549/ATCC NSCLC
786-0 renal = test system: 786-0 renal
COLO 205 colon = test system: COLO 205 colon
DU-145 prostate = test system: DU-145 prostate
K-562 leukemia = test system: K-562 leukemia
MALME-3M melanoma = test system: MALME-3M melanoma
MDA-MB-231 breast = test system: MDA-MB-231 breast
RXF 393 renal = test system: RXF 393 renal
SF-268 CNS = test system: SF-268 CNS
SF-295 CNS = test system: SF-295 CNS
SF-539 CNS = test system: SF-539 CNS
UACC-257 melanoma = test system: UACC-257 melanoma
M14 melanoma = test system: M14 melanoma

Compound	growth (NCI-H23 lung)	growth (NCI-H226 lung)	growth (NCI-H322M lung)	growth (HOP-62 NSCLC)	growth (NCI-H460 lung)	growth (NCI-H522 lung)	growth (A549/ATCC NSCLC)	growth (786-0 renal)	growth (COLO 205 colon)	growth (DU-145 prostate)	growth (K-562 leukemia)	growth (MALME-3M melanoma)	growth (MDA-MB-231 breast)	growth (RXF 393 renal)	growth (SF-268 CNS)	growth (SF-295 CNS)	growth (SF-539 CNS)	growth (UACC-257 melanoma)	growth (M14 melanoma)
CS(=O)(=O)c1ccc(C(=O)N/N=C/c2ccccc2Cl)cc1	94.8%	97.4%	99.2%	87.3%	101%	96.4%	78.4%	97.2%	90.9%	98.8%	67.5%	100%	93.6%	117%	100%	103%	101%	64.5%	91.9%
O=C(NCCN1CCCC1)n1cc(-c2ccncc2)c(-c2cc(O)cc(Cl)c2)n1	102%	93.9%	115%	92.3%	99.2%	98.6%	101%	79.2%	76.4%	104%	82%	9.44% (active)	80.8%	75.5%	92.6%	125%	77.9%	43.4%	25.4%
COc1cc(C2CC(c3ccc(C)cc3)=NN2C=O)ccc1Oc1ccnc2cc(Cl)ccc12 (stereo not drawn)	58.6%	49.1%	91.1%	3.38% (active)	62.7%	28.3%	67.8%	18%	108%	89%	109%	98%	36.1%	0.362% (active)	16.3%	1.79% (active)	4.72% (active)	103%	106%
N/C(=N\OC(=O)c1ccccc1)C(Cc1ccccc1)C(=O)NOC(=O)c1ccccc1 (stereo not drawn)	46.6%	95.1%	89%	1.55% (active)	5.54% (active)	-53.7% (active)	-60.3% (active)	48.7%	69.3%	16.2%	-6.89% (active)	59.2%	70.7%	53.4%	1.91% (active)	-14.7% (active)	13.6%	88.8%	48.3%
COc1ccc(NC(=O)Cn2c(=O)sc3c(-c4ccc(Cl)cc4)cc(-c4ccc(Cl)cc4)nc32)cc1	91%	108%	95.1%	97.8%	102%	70%	96.7%	88.7%	100%	96.7%	85.1%	112%	110%	110%	93.1%	95.8%	98%	115%	94.1%
COc1ccc(C(=O)OC2C(OC3C(O)COC(O[C@H]4C[C@H]5[C@@H]6CC=C7C[C@@H](O)CC[C@]7(C)[C@H]6CC[C@]5(C)[C@H]4[C@H](C)C(=O)CCC(C)C)C3OC(N)=O)OCC(O)C2O)cc1 (stereo partly drawn)	23.3%	-1.18% (active)	53.7%	-22.2% (active)	-35.7% (active)	-68.7% (active)	11.3%	-59.4% (active)	-58% (active)	32.8%	-45.4% (active)	-34.3% (active)	-5.1% (active)	-64.9% (active)	-14.2% (active)	-67.2% (active)	-80% (active)	-63.6% (active)	-78.6% (active)
COc1cnc2c(c1)C(=O)c1c-2n(CCCN2CCN(C)CC2)c(=O)c2cc(Cl)ccc12	47.9%	30.4%	49.3%	20.5%	6.14% (active)	11.7%	37.7%	21.3%	31.3%	33.1%	-76.1% (active)	75.4%	48.6%	46.9%	35.7%	35.5%	14.7%	14.1%	-54.4% (active)
